Our source for the Potency, activity change, negative = inhibition and viability (% of control) values is PubChem BioAssay (NCATS).

Records with an inconclusive call do not appear. Where a call stands in place of a potency, no number is given. Unmarked numbers belong to inactive results. Activity calls are given as the source filed them. Calls follow the shape of the dose curve; as a rule, active = well fitted curve in the direction sought with a large enough effect; inconclusive = small, poorly fitted or top-dose-only effect, or another doubt; inactive = no such curve, though single readings can be large; an effect the other way counts as inactive or inconclusive.
Also: nearly all actives have a fitted effect of over 40% in size.

For one assay, the target named is Cytochrome P450 3A7 (Homo sapiens) (UniProt P24462). Briefly: Cytochrome P450 family 3 subfamily A member 7 (CYP3A7) small molecule antagonists: luciferase biochemical qHTS assay (AID 1963596). The following applies: P450-Glo CYP3A7 enzyme luminescence, 1 h; series mostly up to 57.4 µM. A digest of the protocol: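 Luminescence read-out (relative luminescence units) after 20 min with detection reagent, which stops the reaction. Enzyme, proluciferin substrate and compound preincubated 10 min, RT; NADPH regeneration system then started 1 h reaction. Ketoconazole as positive control.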
Sequence of Cytochrome P450 3A7 (Homo sapiens) (P24462 whole entry, looked up): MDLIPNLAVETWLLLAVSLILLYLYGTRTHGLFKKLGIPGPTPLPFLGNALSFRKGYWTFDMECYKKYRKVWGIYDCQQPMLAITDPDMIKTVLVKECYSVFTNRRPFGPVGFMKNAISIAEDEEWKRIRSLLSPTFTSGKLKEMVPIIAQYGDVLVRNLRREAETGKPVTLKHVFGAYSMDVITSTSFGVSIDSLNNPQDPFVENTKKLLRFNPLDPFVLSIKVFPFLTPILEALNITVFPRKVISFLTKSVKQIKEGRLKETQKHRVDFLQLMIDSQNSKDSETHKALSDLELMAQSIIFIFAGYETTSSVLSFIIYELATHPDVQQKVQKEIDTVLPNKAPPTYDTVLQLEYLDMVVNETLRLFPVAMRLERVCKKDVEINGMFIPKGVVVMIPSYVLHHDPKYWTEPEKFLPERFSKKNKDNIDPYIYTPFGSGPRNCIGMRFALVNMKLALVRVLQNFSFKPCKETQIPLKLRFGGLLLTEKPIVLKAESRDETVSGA
Background: qHTS replaces the single test concentration by a dilution series.
Take `CCCCCCCCCCC(CO)CCCCCCCC` (stereo not given): the Potency result was “inactive”.

On to `CC(C)[C@@H]1CC[C@@H](C)CC1=O`, for which the Potency result is “inactive”.

For `NCCc1ccn[nH]1`, the Potency entry is “inactive”.

On to `CN1CCN(c2cc3c(nn2)Oc2ccccc2N3C)CC1`, for which the Potency result is “inactive”.

For the compound `Cc1cn([C@H]2C=C[C@@H](CO)O2)c(=O)[nH]c1=O`, the Potency entry is “inactive”.

On to `CC1(C)[C@H](C(=O)O)N2C(=O)C[C@H]2S1(=O)=O`, for which the Potency entry was “inactive”.

Take `CCCCOc1ccc(C(=O)Nc2ccc(F)cc2F)cc1`: the Potency entry was “inactive”.

With `CC[C@@]1(c2ccccc2)NC(=O)N(C)C1=O`, the Potency entry is “inactive”.

Consider `O=C1O[C@H]([C@@H](O)CO)C(O)=C1O`, for which the Potency result was “inactive”.

As to `CC1(C)Oc2ccc(C#N)cc2[C@@H](N2CCCC2=O)[C@@H]1O`, the Potency result was “inactive”.

For the compound `CN(c1nccc(=O)[nH]1)C1CCN(c2nc3ccccc3n2Cc2ccc(F)cc2)CC1`, the Potency entry is “inactive”.

Take `Nc1nc(Cl)nc2c1ncn2[C@H]1C[C@H](O)[C@@H](CO)O1`: the Potency entry is “inactive”.

On to `O=C(Nc1ccc(Cl)cc1)Nc1ccc(Cl)c(Cl)c1`, for which the Potency result was “inactive”.

Consider `C[N+](C)(C)CCOC(N)=O`, for which the Potency entry was “inactive”.

As to `CC[C@H](C)C(=O)O[C@H]1C[C@H](O)C=C2C=C[C@H](C)[C@H](CC[C@@H](O)C[C@@H](O)CC(=O)O)[C@H]21`, the Potency entry is “inactive”.

For `C[C@@H](CN1CC(=O)NC(=O)C1)N1CC(=O)NC(=O)C1`, the Potency entry was “inactive”.

`Nc1cccc2c1CN(C1CCC(=O)NC1=O)C2=O` (stereo not given): the Potency entry was “inactive”.

With `CCn1cc(C(=O)O)c(=O)c2cc(F)c(N3CCNC(C)C3)c(F)c21` (stereo not given), the Potency entry was “inactive”.

For the compound `OC(CN1CCC(Cc2ccc(F)cc2)CC1)c1ccc(Cl)cc1` (stereo not given), the Potency result was “inactive”.

For `CC[N+](CC)(CC)CCOC(=O)C(C1CCCC1)C1CCCC1`, the Potency result was “inactive”.

Regarding `CCOC(=O)n1ccn(C)c1=S`, the Potency result was “inactive”.

On to `C[C@@H]1CC[C@@]2(OC1)O[C@H]1C[C@H]3[C@@H]4CC[C@H]5C[C@@H](O)CC[C@]5(C)[C@H]4CC(=O)[C@]3(C)[C@H]1[C@@H]2C`, for which the activity change, negative = inhibition was -8.63% [at 4.83 µM].

Consider `C=CCOc1ccccc1OCC(O)CNC(C)C` (stereo not given), for which the Potency result is “inactive”.

Consider `CN(C(=O)C(Cl)Cl)c1ccc(OC(=O)c2ccco2)cc1`, for which the Potency result is “inactive”.

As to `CCCn1cnc2c1c(=O)n(CCCCC(C)=O)c(=O)n2C`, the Potency result was “inactive”.

For `CNCCC(Oc1ccccc1OC)c1ccccc1` (stereo not given), the Potency entry is “inactive”.

On to `CCN1CCC[C@H]1CNC(=O)c1cc(S(N)(=O)=O)ccc1OC`, for which the Potency entry is “inactive”.

On to `Cc1nnc(C(=O)NC(C)(C)c2nc(C(=O)NCc3ccc(F)cc3)c(O)c(=O)n2C)o1`, for which the Potency result was “inactive”.

As to `Clc1cccc(Cl)c1NC1=NCCN1`, the Potency result was “inactive”.

Regarding `CCC1(c2ccccc2)C(=O)NCNC1=O`, the Potency result is “inactive”.

Turning to `CC(C)(C)c1cc(C=O)cc(C(C)(C)C)c1O`, the Potency result is “inactive”.

As for `O=C(OCc1ccccc1)c1ccccc1`, the Potency entry is “inactive”.

For the compound `Cc1nc(NC(=O)N2CCC[C@H]2C(N)=O)sc1-c1ccnc(C(C)(C)C(F)(F)F)c1`, the Potency result was “inactive”.

For the compound `CC(=O)Nc1ncc([N+](=O)[O-])s1`, the Potency entry is “inactive”.

For `C=C(CC)C(=O)c1ccc(OCC(=O)O)c(Cl)c1Cl`, the Potency entry was “inactive”.

Turning to `CC(C)Nc1cc(C(F)(F)F)cc2nc(NC(=O)c3cccnc3)nn12`, the Potency entry was “inactive”.

Turning to `Cc1cc(C(C)(C)C)c(O)c(C(C)(C)C)c1`, the Potency result was “inactive”.

Turning to `COc1ccccc1OCC(O)CN1CCN(CC(=O)Nc2c(C)cccc2C)CC1` (stereo not given), the Potency result is “inactive”.

For the compound `CC(=O)N(CC(O)CO)c1c(I)c(C(=O)NCCO)c(I)c(C(=O)NCC(O)CO)c1I` (stereo not given), the Potency entry is “inactive”.

As for `CCC1(C)CC(=O)NC1=O` (stereo not given), the Potency result was “inactive”.

Test system in the next assay: not listed separately
Briefly: Viability qHTS for spleen associated tyrosine kinase inhibitor (SYKi) naive MV4-11 cells (AID 1963823). Also: potency is read from the fitted curve at half-maximal effect. The following applies: MV4-11 AML viability, CellTiter-Glo luminescence, 72 h; series mostly up to 45 µM. A digest of the protocol:
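CellTiter-Glo luminescence, 10 min room-temperature incubation, gave viability. Cells: naive MV4-11 (500/well), treated 72 hr at 37 C, 5% CO2.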
Consider `CCCCCCCCCCC(CO)CCCCCCCC` (stereo not given), for which the Potency entry is “inactive”.

On to `CC(C)[C@@H]1CC[C@@H](C)CC1=O`, for which the Potency entry was “inactive”.

For the compound `NCCc1ccn[nH]1`, the Potency result is “inactive”.

Regarding `CN1CCN(c2cc3c(nn2)Oc2ccccc2N3C)CC1`, the Potency entry was “inactive”.

Regarding `Cc1cn([C@H]2C=C[C@@H](CO)O2)c(=O)[nH]c1=O`, the Potency result is “inactive”.

Regarding `CC1(C)[C@H](C(=O)O)N2C(=O)C[C@H]2S1(=O)=O`, the Potency result was “inactive”.

Turning to `CCCCOc1ccc(C(=O)Nc2ccc(F)cc2F)cc1`, the Potency result is “inactive”.

`CC[C@@]1(c2ccccc2)NC(=O)N(C)C1=O`: the Potency entry was “inactive”.

For `O=C1O[C@H]([C@@H](O)CO)C(O)=C1O`, the Potency entry was “inactive”.

As for `CC1(C)Oc2ccc(C#N)cc2[C@@H](N2CCCC2=O)[C@@H]1O`, the Potency result was “inactive”.

As to `CN(c1nccc(=O)[nH]1)C1CCN(c2nc3ccccc3n2Cc2ccc(F)cc2)CC1`, the Potency entry was “inactive”.

As for `Nc1nc(Cl)nc2c1ncn2[C@H]1C[C@H](O)[C@@H](CO)O1`, the Potency was 0.0934 µM (active).

`O=C(Nc1ccc(Cl)cc1)Nc1ccc(Cl)c(Cl)c1`: the Potency is 9.44 µM (active).

Regarding `C[N+](C)(C)CCOC(N)=O`, the Potency entry is “inactive”.

For `CC[C@H](C)C(=O)O[C@H]1C[C@H](O)C=C2C=C[C@H](C)[C@H](CC[C@@H](O)C[C@@H](O)CC(=O)O)[C@H]21`, the Potency result is “inactive”.

In the case of `C[C@@H](CN1CC(=O)NC(=O)C1)N1CC(=O)NC(=O)C1`, the Potency result is “inactive”.

Take `Nc1cccc2c1CN(C1CCC(=O)NC1=O)C2=O` (stereo not given): the Potency was 4.22 µM (active).

In the case of `CCn1cc(C(=O)O)c(=O)c2cc(F)c(N3CCNC(C)C3)c(F)c21` (stereo not given), the Potency entry is “inactive”.

As to `OC(CN1CCC(Cc2ccc(F)cc2)CC1)c1ccc(Cl)cc1` (stereo not given), the Potency was 5.31 µM (active).

Regarding `CC[N+](CC)(CC)CCOC(=O)C(C1CCCC1)C1CCCC1`, the Potency is 18.8 µM (active).

Turning to `CCOC(=O)n1ccn(C)c1=S`, the Potency result was “inactive”.

Regarding `C[C@@H]1CC[C@@]2(OC1)O[C@H]1C[C@H]3[C@@H]4CC[C@H]5C[C@@H](O)CC[C@]5(C)[C@H]4CC(=O)[C@]3(C)[C@H]1[C@@H]2C`, the viability (% of control) is 83.6% [at 4.97 µM].

For `C=CCOc1ccccc1OCC(O)CNC(C)C` (stereo not given), the Potency result is “inactive”.

Take `CN(C(=O)C(Cl)Cl)c1ccc(OC(=O)c2ccco2)cc1`: the Potency result was “inactive”.

`CCCn1cnc2c1c(=O)n(CCCCC(C)=O)c(=O)n2C`: the Potency result was “inactive”.

Turning to `CNCCC(Oc1ccccc1OC)c1ccccc1` (stereo not given), the Potency entry is “inactive”.

On to `CCN1CCC[C@H]1CNC(=O)c1cc(S(N)(=O)=O)ccc1OC`, for which the Potency entry was “inactive”.

On to `Cc1nnc(C(=O)NC(C)(C)c2nc(C(=O)NCc3ccc(F)cc3)c(O)c(=O)n2C)o1`, for which the Potency entry is “inactive”.

For `Clc1cccc(Cl)c1NC1=NCCN1`, the Potency result is “inactive”.

Take `CCC1(c2ccccc2)C(=O)NCNC1=O`: the Potency result is “inactive”.

Take `CC(C)(C)c1cc(C=O)cc(C(C)(C)C)c1O`: the Potency entry was “inactive”.

Turning to `O=C(OCc1ccccc1)c1ccccc1`, the Potency result is “inactive”.

Take `Cc1nc(NC(=O)N2CCC[C@H]2C(N)=O)sc1-c1ccnc(C(C)(C)C(F)(F)F)c1`: the Potency was 13 µM (active).

Turning to `CC(=O)Nc1ncc([N+](=O)[O-])s1`, the Potency result was “inactive”.

In the case of `C=C(CC)C(=O)c1ccc(OCC(=O)O)c(Cl)c1Cl`, the Potency was 13.3 µM (active).

For `CC(C)Nc1cc(C(F)(F)F)cc2nc(NC(=O)c3cccnc3)nn12`, the Potency is 0.184 µM (active).

In the case of `Cc1cc(C(C)(C)C)c(O)c(C(C)(C)C)c1`, the Potency result is “inactive”.

For `COc1ccccc1OCC(O)CN1CCN(CC(=O)Nc2c(C)cccc2C)CC1` (stereo not given), the Potency result was “inactive”.

`CC(=O)N(CC(O)CO)c1c(I)c(C(=O)NCCO)c(I)c(C(=O)NCC(O)CO)c1I` (stereo not given): the Potency entry is “inactive”.

For `CCC1(C)CC(=O)NC1=O` (stereo not given), the Potency entry is “inactive”.
